Where “and” joins values, the source holds several entries; their conditions need not be identical. Identical values can stand only once. About 2,400 (0.59%) of roughly 410,000 compounds were called active. Rule as the data show it: active = max activation above about 30%; inactive = the rest. The full list was thinned out, with actives kept by preference. Where a structure was tested more than once in an assay, its records may differ in their call.
What follows are molecules tested against D(3) dopamine receptor (Homo sapiens) (UniProt P35462) (assay: qHTS of D3 Dopamine Receptor Agonist: qHTS). Details: D3R DiscoveRx beta-arrestin cells, luminescence, 90 min; stronger effect = higher value.
D(3) dopamine receptor (Homo sapiens), sequence (P35462 whole entry, looked up): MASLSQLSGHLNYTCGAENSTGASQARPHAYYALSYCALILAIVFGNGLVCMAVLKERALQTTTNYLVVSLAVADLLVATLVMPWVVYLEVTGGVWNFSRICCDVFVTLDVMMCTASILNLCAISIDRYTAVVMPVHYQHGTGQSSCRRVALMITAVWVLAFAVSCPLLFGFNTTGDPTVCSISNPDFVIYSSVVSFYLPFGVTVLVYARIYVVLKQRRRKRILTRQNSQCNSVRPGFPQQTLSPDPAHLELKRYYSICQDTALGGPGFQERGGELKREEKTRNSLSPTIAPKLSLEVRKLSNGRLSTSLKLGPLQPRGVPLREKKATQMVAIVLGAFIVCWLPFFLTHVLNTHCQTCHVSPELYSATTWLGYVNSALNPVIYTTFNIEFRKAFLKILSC
In short: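 Agonist mode: compounds and dopamine controls were applied to plated cells for 90 min at 37 degrees C after an overnight attachment at 1500 cells/well. Luminescent read-out followed 30 - 60 minutes at room temperature with DiscoveRx detection reagent.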
Also: 0% is about no effect.

SMILES	max activation
COc1ccccc1N1CCN(c2ncnc3onc(-c4ccc(F)cc4)c23)CC1	-8.86% (inactive)
Cc1ccsc1C1C(C#N)=C(N)OC2=C1C(=O)CC(C)C2 (centres undefined)	1.57% (inactive)
Oc1ccccc1N1CCN(c2ncnc3sc(-c4ccccc4)cc23)CC1	31.1% (active)
Cc1cc(C)cc(Nc2ncnc3onc(-c4ccc(F)cc4)c23)c1	9.02% (inactive)
CC(C)(C)C(=O)OCc1nc(-c2ccc(O)c(O)c2)cs1	117% (active)
CCOC(=O)c1c(-c2ccc(OC)cc2)oc2ccc(OCc3ccc(C(=O)OC)cc3)cc12	9.24% (inactive)
C=O	7.37% (inactive)
Cc1c(C)n(Cc2ccc(Cl)cc2)c2ccc(C(=O)N3CCN(c4ccccc4F)CC3)cc12	-3.88% (inactive)
CC(=O)N1CCN(c2ccccc2NC(=S)NC(=O)c2cc3ccccc3o2)CC1	-3.88% (inactive)
COc1cccc(CNC(=O)CCc2nc(-c3ccc(C)cc3)no2)c1	-0.491% (inactive)
CCOc1ccc(NC(=O)CN2CCN(CC(=O)Nc3ccc(OC)cc3)CC2)cc1	10.4% (inactive) and 34.5% (active)
N#CC(C(=O)c1ccc(S(=O)(=O)N2CCCCCC2)cc1)c1nc2ccccc2[nH]1 (centres undefined)	24% (inactive)
COc1ccc2cc(C3=CC(=O)C[C@H](c4ccc5c(c4)OCO5)C3)ccc2c1	38.7% (active)
COc1cc(Nc2nc(-c3ccc(OC)c(OC)c3)nc3ccccc23)cc(OC)c1	-6.69% (inactive)
COc1ccccc1N1CCN(c2ccc(=O)n(CC(=O)NCc3ccc(OC(C)C)cc3)n2)CC1	-15.8% (inactive)
CCc1ccc(C(=O)NC(=S)Nc2ccccc2N2CCOCC2)cc1	-1.31% (inactive)
CC(C)c1ccc(NC(=O)CN(C)S(=O)(=O)c2ccc3c(c2)c(=O)n(C)c(=O)n3C)cc1	0.167% (inactive)
CCn1cc(C(=O)N(C)Cc2ccccc2)c(=O)c2cc(S(=O)(=O)N3CCCCCC3)ccc21	3.05% (inactive)
O=C(CSc1nc(O)c(Cc2ccccc2)c(=O)[nH]1)Nc1nc2c(s1)CCCC2	3.59% (inactive)
Cn1c(=O)[nH]c(=O)c2c1nc(Br)n2CCCCSc1nc2ccccc2o1	40.9% (active)
O=C(CSc1nc2c(c(=O)[nH]1)CN(Cc1ccc(F)cc1)CC2)Nc1ccccc1Cl	6.55% (inactive)

SMILES	max activation
CCCc1c2oc(C(=O)O)cc(=O)c2cc2c(=O)cc(C(=O)O)n(CC)c12	-9.91% (inactive)
CCOc1ccc(CNC(=O)C2CCN(c3nnc(-n4cccc4CNc4ccc(C)cc4)s3)CC2)cc1OC	1.82% (inactive)
O=C(Nc1ccc(O)cc1)c1ccccc1O	-0.0653% (inactive)
CO/N=C(\C(=O)N[C@@H]1C(=O)N2C(C(=O)O)=C(C[N+]3(C)CCCC3)CS[C@H]12)c1csc(N)n1	2.02% (inactive)
Cc1ccc(-c2nn(-c3ccccc3)cc2/C=C/C(=O)Nc2cccc(S(N)(=O)=O)c2)cc1	38.3% (active)
CC(C)c1ccc(OCC(O)CN2CCN(c3ccccn3)CC2)cc1 (centres undefined)	42.2% (active)
Cc1ccc(CSc2oc(-c3cccs3)nc2S(=O)(=O)c2ccc(C)cc2)cc1	6.03% (inactive)
CCOc1cccc(NC(=O)c2ccc(F)c(S(=O)(=O)N(CC)c3cccc(C)c3)c2)c1	6.21% (inactive)
CCOC(=O)Cc1cccc(-c2cc(CCCCCCc3ccc(O[C@H]4O[C@H](COC(C)=O)[C@@H](OC(C)=O)[C@H](OC(C)=O)[C@@H]4OC(C)=O)c(-c4cccc(CC(=O)OCC)c4)c3)ccc2O[C@H]2O[C@H](COC(C)=O)[C@@H](OC(C)=O)[C@H](OC(C)=O)[C@@H]2OC(C)=O)c1	-9.52% (inactive)
COc1ccc(-c2nc3c(s2)CCc2onc(-c4ccc(Br)cc4)c2-3)cc1	31.5% (active)
CCOCCn1c(C(C)C)nc2ccccc21	-2.13% (inactive)
COc1ccc(-c2nc3sc(CCNS(=O)(=O)c4ccc(F)c(C)c4)c(C)n3n2)cc1	6.72% (inactive)
C=CCSC1=C(C#N)C(c2cc(Br)c(O)c(OC)c2)CC(=O)N1 (centres undefined)	9.82% (inactive)
COc1ccc(C(=O)NC(=S)Nc2ccccc2N2CCN(S(C)(=O)=O)CC2)cc1OC	34.6% (active)
CCCN(CCC)CCNC(=O)Cn1cnc2sc(C)c(S(=O)(=O)N3CCC(C)CC3)c2c1=O	-7.98% (inactive)
CN(C)CCCSc1ccccc1NC(=O)/C=C/c1ccccc1	-15.8% (inactive)
Cc1cccc(N2CCN(C(=O)CCn3c(=O)c4cccn4c4cccnc43)CC2C)c1 (centres undefined)	14.9% (inactive)
NNc1nnc(Cc2ccncc2)c2ccccc12	4.9% (inactive)
Cc1ccc(CNC(=O)C2CCCN2C(=O)NCc2ccccc2)cc1 (centres undefined)	4.63% (inactive)
COc1cc(C(=O)N2CCOCC2)cc(OC)c1OC	4.3% (inactive) and 9.01% (inactive)
COc1ccc([C@H]2CC(=O)C=C(c3ccc(CO)cc3)C2)cc1	10.9% (inactive)

SMILES	max activation
COc1ccc(-c2nc3cc(C)ccn3c2NC2CCCCC2)cc1SC1CCCCC1	18.2% (inactive)
C=CCc1ccc(OCC(O)CN2CCN(Cc3ccccc3)CC2)c(OC)c1 (centres undefined)	-9.27% (inactive)
Cc1cccc(N2CCN(S(=O)(=O)c3ccc4[nH]c5c(c4c3)CCCCC5)CC2)c1C	-5.55% (inactive)
Cc1ccc(S(=O)(=O)c2nnn3c2nc(N2CCN(c4ccccc4F)CC2)c2cc(Cl)ccc23)cc1C	4.43% (inactive)
O=C1CCN(CCc2ccccc2)CCN1CCOc1ccccc1	-27.1% (inactive)
CC(C)CCNC(=O)c1cccnc1Sc1ccccc1	-0.291% (inactive)
CCOC(=O)c1cnc(SCc2nc(N)nc(Nc3ccc(OC)cc3)n2)nc1N	2.44% (inactive)
CC(C)=CCc1c(O)c(CC=C(C)C)c2occ(-c3ccc(O)cc3)c(=O)c2c1O	84.1% (active)
c1ccc(-c2cnc(CN3CCN(c4ccccc4)CC3)o2)cc1	47.7% (active)
COc1cc(C(=O)N2CCN(C/C=C/c3ccccc3)CC2)cc(OC)c1C	49.9% (active)
CN1CC(O)c2cc(N=NC(N)=O)c(O)cc21 (centres undefined)	-13% (inactive)
O=C1OC(/C=C/c2ccccc2)=NC/1=C/c1ccco1	30.1% (active)
CCc1nc2c(cnn2-c2ccc(C)cc2)c(=O)n1-c1ccc(C)cc1	0.0293% (inactive)
COc1cccc2c1cc1c(=O)n(CC(=O)N3CCN(c4ccccc4)CC3)nc(C)n12	5.49% (inactive)
Cc1c(CC(=O)N2CCN(C(=O)C3COc4ccccc4O3)CC2)c(=O)oc2c(O)c(O)ccc12 (centres undefined)	40.6% (active)
Fc1ccc2[nH]c3c(N4CCSCC4)ncnc3c2c1	42.3% (active)
Cc1ccc(NC(=O)[C@H](Cc2ccccc2)NC(=O)CC[C@H]2O[C@@H](n3ccc(=O)[nH]c3=O)[C@H](O)[C@@H]2O)cc1C	63.9% (active)
COc1cc(C(=O)NCC(=O)N2CC=C(c3ccccc3)CC2)cc(OC)c1OC	-3.75% (inactive)
CC(C)Oc1ccc(CNC(=O)C2CCN(c3nc4ccccc4n(C)c3=O)CC2)cc1	-5.52% (inactive)
O=C(c1ccco1)N1CCN(Cc2cccc(C(F)(F)F)c2)CC1	8.47% (inactive)
CC(=O)Nc1cccc(NC(=O)CSc2cn(CC(=O)N3CCCC3)c3ccccc23)c1	11.5% (inactive)

SMILES	max activation
COc1cc(CN(C(=O)c2ccccc2Br)c2ccccn2)cc(OC)c1OC	-5.51% (inactive)
CCOc1ccc(CNC(=O)c2cc(=O)[nH]c3ccc(S(=O)(=O)N4CCCCC4)cc23)cc1	1.15% (inactive)
Cc1ccc(OCCSc2nc(C)c(Cc3ccccc3)c(=O)[nH]2)cc1	4.35% (inactive)
Cc1ccc(NC(=O)C2CCN(S(=O)(=O)c3cc(-c4noc(C)n4)ccc3C)CC2)c(C)c1	-12.1% (inactive)
COc1ccccc1/C=C/C1=NC(=C\N(C)C)/C(=O)O1	-12.1% (inactive)
O=C(COc1ccc(Cl)cc1Cl)NCCCNC(=O)c1cnccn1	5.48% (inactive)
COc1cccc2c1cc1c(=O)n(CC(=O)N3CCN(c4cccc(Cl)c4)CC3)nc(C)n12	9.45% (inactive)
CCC(=O)N1CCc2cc(Br)cc(S(=O)(=O)NCc3ccc(Cl)cc3)c21	-15.3% (inactive)
Cc1ccc(C)c(S(=O)(=O)n2nc(C)c(S(=O)(=O)N3CCC(C)CC3)c2C)c1	3.28% (inactive)
CCOC(=O)[C@H](CCc1ccccc1)N[C@@H](C)C(=O)N1CC2(C[C@H]1C(=O)O)SCCS2	-2.59% (inactive)
CCN1CCN(CCCNC(=O)c2ccc3c(c2)sc2nc(-c4ccc(OC)cc4)cn23)CC1	-6.77% (inactive)
COc1ccc(CCNc2ncnc3c2cnn3-c2ccc(C)cc2)cc1	11.8% (inactive)
CC(Oc1ccccc1)C(=O)N[C@@H]1C(=O)N2[C@@H]1SC(C)(C)[C@@H]2C(=O)O (some centres undefined)	8.72% (inactive)
COc1ccc(OC)c2sc(N3CCN(C(=O)C4COc5ccccc5O4)CC3)nc12 (centres undefined)	-1.78% (inactive)
Cc1cc(C)c(NC(=O)Cn2c(SCC(=O)NCc3ccccc3)nc3ccccc32)c(C)c1	-11.4% (inactive)
COc1ccc(-c2nc3c(s2)CCc2onc(-c4ccc(OC)cc4)c2-3)cc1	5.32% (inactive)
Cc1nc(SCCOc2ccc(Cl)cc2)[nH]c(=O)c1Cc1ccccc1	1.02% (inactive)
COc1ccc(-c2noc(CSc3nnc(-c4ccccc4)n3-c3ccc(F)cc3)n2)c(OC)c1	-1.45% (inactive)
CC(=O)NC(=O)c1ccccc1O	-11.8% (inactive)
Cc1cc(C)cc(C(=O)N(CCc2ccccc2)C2=CC3CCC(C2)N3C)c1 (centres undefined)	-13.4% (inactive)
O=C1NS(=O)(=O)c2ccccc21	0.55% (inactive)
